Compound activity deposited in PubChem BioAssay by National Center for Advancing Translational Sciences (NCATS).
Compounds with a hit are over-represented: about 4.2% of the library has one in this group of screens.
Mito fusion act = qHTS Assay for Small Molecule Inhibitors of Mitochondrial Division or Activators of Mitochondrial Fusion; S. cerevisiae fusion-defective mutant growth rescue, CellTiterGlo 48 h; Potency, µM (titrated, usually from 46.1 µM), for inactives: at the top dose growth rescue (activation), most hits filed as activators; 320,000 tested, 0.23% active; AID 485298, 2010; also: % of control where 0% means no effect; nearly all actives have a fitted effect of over 45% in size
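Temperature-sensitive fusion-defective S. cerevisiae (e.g. fzo1-1, mgm1-5) were grown with compound in YPEG medium (3% ethanol, 3% glycerol) for 48 hours at 37C. Growth rescue was measured as viability by CellTiterGlo luminescence after 10 minutes at ambient.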
AT treatment = qHTS Assay for Identifying a Potential Treatment of Ataxia-Telangiectasia. F2112 A-T fibroblasts, KAP-1 phosphorylation AlphaLISA; neocarzinostatin DNA damage 30 min before lysis. Potency, µM (top dose mostly 57.5 µM), for the others: at the highest dose activation, most hits filed as activators. 320,000 tested, 0.19% active. AID 485349, 2010; also: % of control where 0% means no effect; nearly all actives have a fitted effect of over 45% in size
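ATM-like activity read as KAP-1 phosphorylation via AlphaLISA donor/acceptor antibody pairs after lysis and 6 hr at 25C. Cells were ATM-null patient fibroblasts (F2112, hTERT), dosed 60 min, then exposed to the DSB inducer NCS for 30 min.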
SW480 rereplic = A quantitative high throughput screen for small molecules that induce DNA re-replication in SW480 colon adenocarcinoma cells. SW480 DNA re-replication, Hoechst DNA content imaging, 48 h. Potency, µM (highest dose often 46.1 µM), without a hit: at the top dose re-replication activation, most hits filed as activators. 340,000 tested, 1.8% active; also: % of control where 0% means no effect; nearly all actives have a fitted effect of over 55% in size
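Quantitative HTS format with DMSO vehicle controls; 48 hr drug incubation at 37 C, then 40 min Hoechst staining and scanning imager measurement at 405 nm excitation.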
a7 integrin act = qHTS for Activators of Integrin-Mediated Alleviation for Muscular Dystrophy. alpha7betagal myoblasts, beta-gal FDG fluorescence, 48 h. Potency, µM (titrated, usually from 38.3 µM), for the others: at the top dose activation, actives largely listed as activators. 350,000 tested, 0.064% active;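 also: 100% = response of the positive control SU9516; nearly all actives have a fitted effect of over 60% in size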
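Alpha7betagal+/- myoblasts (passage 13) were plated 16-24 hr, then exposed to compounds (1:260 dilution of DMSO stock) for 48 hours at 37C. After MPER lysis, β-galactosidase reporter activity was read as FDG fluorescence (ex 480/em 540) after 30 minutes.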
MCF10A rereplic = A quantitative high throughput screen for small molecules that induce DNA re-replication in MCF 10a normal breast cells; AID 624296, 2012; Potency, µM (series often up to 46.1 µM), inactives show at the top dose activity, positive = re-replication, actives largely listed as activators; 350,000 tested, 2.9% active; MCF 10A DNA re-replication, Hoechst nuclear intensity, 48 h; also: % of control where 0% means no effect; nearly all actives have a fitted effect of over 50% in size
Active calls of the source: *; ? = inconclusive; . = no result shown; [ ] = dose if it differs, or a comment. Calls follow the shape of the dose curve; as a rule, active = well fitted activation curve with a large enough effect; inconclusive = small, poorly fitted or top-dose-only effect; inactive = no such curve, though single readings can be large or run the other way. Potency is read from the fitted curve at half-maximal effect.

SMILES | Mito fusion act | AT treatment | SW480 rereplic | a7 integrin act | MCF10A rereplic
COC(=O)c1cnc(Oc2ccc(NC(=O)NC(=O)c3c(OC)cccc3OC)cc2)cc1C(F)(F)F | -2% | -3% | 2.6µM* | -18% | 0.82µM*
CCc1ccc2nc(N3C(=O)C(O)=C(C(=O)c4ccco4)C3c3cccs3)sc2c1 (stereo not drawn) | 1% | -6% | -108% | ? | 15µM*
O=C(CCSCCC(=O)NN=Cc1ccccc1O)NN=Cc1ccccc1O | . | . | -5% | 0% | 16µM*
O=S(=O)(c1ccc2nc(-c3ccccc3)[nH]c2c1)N1CCN(c2ccc(Cl)cc2)CC1 | 7% | -3% | ? | -16% | 16µM*
CCn1c2ccccc2c2cc(/C=N/n3cnnc3)ccc21 | -16% | 3% | -16% | 35% | -3%
O=C1OCCN1C(=O)[C@H]1[C@H](c2ccc([N+](=O)[O-])cc2)C(c2cccc(Cl)c2)=NN1c1ccccc1 | -14% | 4% | 13% | 20% | -4%
Cc1nn(-c2ccccc2)c(C)c1/C=N/NC(=O)c1cc(-c2ccc(Br)s2)[nH]n1 | ? | -7% | 15µM* | 0% | 4.1µM*
COCc1cc(C)nc2sc(C(=O)Nc3nccs3)c(N)c12 | -5% | 22% | 0% | 6% | 16µM*
CCc1nnc(NC(=O)c2ccc(S(=O)(=O)N3CCCc4ccccc43)cc2)o1 | 1% | 5% | 16µM* | -22% | 9.2µM*
CN(C)S(=O)(=O)c1cccc(C(=O)NC(=S)N(CCC#N)Cc2cccnc2)c1 | 5% | -1% | -7% | ? | 0%
CCOC(=O)c1c(C)[nH]c(C(=O)N/N=C/c2ccc(Br)cc2)c1C | 3% | 0% | 0.73µM* | -7% | ?
Cc1ccc(CCN=c2c([N+](=O)[O-])nn(-c3ccccc3)n2O)cc1 | 6% | -5% | 0% | 20% | -2%
C=C1C(=O)O[C@H]2[C@H]1[C@@H](O)CC(=C)[C@@H]1CC(=O)[C@@H](C)[C@H]21 | -25% | -3% | 4.6µM* | 0% | 12µM*
N#C/C(=C(/O)c1ccco1)c1nc2ccccc2s1 | 18% | -5% | -9% | -16% | ?
CC(=O)C1=C(O)C(=O)N(c2ccc(Br)cn2)C1c1ccc(F)cc1 (stereo not drawn) | -2% | -1% | 7.3µM* | -3% | 9%
O=C(Nc1ccccc1)Nc1ccc(F)c([N+](=O)[O-])c1 | -5% | -5% | 3% | -29% | 15µM*
CCOc1ccc(CN2CCN(Cc3cc4ccccc4[nH]3)CC2CCO)cc1 (stereo not drawn) | 2% | 3% | ? | -14% | 23µM*
COc1ccc(NS(=O)(=O)c2ccc(N3CCOCC3)c(NC(=O)c3ccc(F)cc3)c2)cc1 | -2% | -1% | ? | -9% | -1%
CC(NC(=O)/C(C#N)=C/c1ccc([N+](=O)[O-])o1)c1ccccc1 (stereo not drawn) | -51% | -5% | 3.7µM* | -59% | 3.7µM*
O=C(c1ccccc1)c1ccc(OCC(O)CNCc2cccc(Cl)c2)cc1 (stereo not drawn) | -45% | 1% | -3% | 0% | 21µM*
CC(CCc1ccccc1)NC(=O)COc1ccc(S(=O)(=O)N2CCOCC2)cc1[N+](=O)[O-] (stereo not drawn) | 2% | 7% | 11% | -18% | 19%
O=c1cc[nH]c2ccc(OC(F)(F)F)cc12 | 1% | 2% | ? | -13% | -15%
Nc1c(C(=O)Nc2ccccc2)sc2nc(N3CCOCC3)c3c(c12)CCCC3 | . | . | . | 11% | .
C=CCNc1nc(Nc2ccc([N+](=O)[O-])cc2)nc(N2CCCC2)n1 | 13% | 0% | 4% | 11% | 3%
CCCCCC(=O)N1C[C@H](n2cc(-c3ccc(F)cc3)nn2)[C@@H](O)C[C@@H]1c1ccc(Cl)cc1 | . | . | . | -42% | .
O=[N+]([O-])c1ccc(OCC2CC(c3ccccc3)=NO2)cc1 (stereo not drawn) | -17% | -8% | 16µM* | 2% | ?
